Data on 90 molecules can be found in PubChem BioAssay AID1851 (National Center for Advancing Translational Sciences (NCATS), 2009).

The term AC50 denotes the concentration at which the activity in the assay is half-maximal.

SMILES strings stand for the structures. The campaign covered roughly 16,000 compounds. About 5,800 (36%) were called active. Not shown: some 23% with an inconclusive outcome. Some of the results follow. Unmarked numbers belong to inactive results. Calls come from the whole dose curve; as a rule, active = well fitted curve in the direction sought with a large enough effect; inconclusive = small, poorly fitted or top-dose-only effect, or effect the other way; inactive = no such curve, though single readings can be large or run the other way.
% is set by controls: 0 for no effect and ±100 for the full control effect.

In this assay the target is Cytochrome P450 2C19 (Homo sapiens) (UniProt P33261). Nature of the assay: Cytochrome panel assay with activity outcomes. The settings on record: recombinant CYP, pro-luciferin dealkylation, luminescence, p450-cyp2c19; series mostly up to 57.1 µM.
Chain of Cytochrome P450 2C19 (Homo sapiens) (P33261 whole entry, looked up): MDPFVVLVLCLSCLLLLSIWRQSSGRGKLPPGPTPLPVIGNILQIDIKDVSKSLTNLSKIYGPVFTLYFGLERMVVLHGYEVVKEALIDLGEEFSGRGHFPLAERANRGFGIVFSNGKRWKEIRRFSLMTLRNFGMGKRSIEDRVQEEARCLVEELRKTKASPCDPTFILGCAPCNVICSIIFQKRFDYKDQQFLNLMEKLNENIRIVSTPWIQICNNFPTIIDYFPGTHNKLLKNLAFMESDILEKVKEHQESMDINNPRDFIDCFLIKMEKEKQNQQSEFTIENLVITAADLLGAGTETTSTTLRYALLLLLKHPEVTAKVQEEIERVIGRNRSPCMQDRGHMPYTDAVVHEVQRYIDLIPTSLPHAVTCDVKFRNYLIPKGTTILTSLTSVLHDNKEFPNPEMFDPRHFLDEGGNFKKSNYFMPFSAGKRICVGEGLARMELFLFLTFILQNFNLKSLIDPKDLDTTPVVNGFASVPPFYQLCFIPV
Consider `COc1ccc(-c2nc3cnc(OC)nc3n(-c3ccc(OC)cc3)c2=O)cc1`, for which the AC50 result was “inactive”.

Take `CC1CCN(C(=O)C2CCN(S(=O)(=O)c3cccc4nonc34)CC2)CC1`: the AC50 is 11.2 µM (active).

As for `c1ccc2c(CSCc3cccc4ccccc34)cccc2c1`, the AC50 is 0.126 µM (active).

Regarding `COC(Cc1nnc(SC)n1-c1ccc(Cl)cc1)OC`, the AC50 result is “inactive”.

Turning to `CCCCOC(=O)Nc1ccccc1C(=O)OC`, the AC50 is 14.1 µM (active).

Consider `COc1cccc(=O)c2c(C)n(-c3cc(C)cc(C)c3)c(C)c12`, for which the AC50 was 1 µM (active).

Take `O=C(COc1cccc2ccccc12)NNC(=O)c1cccs1`: the AC50 is 10 µM (active).

Turning to `CCN1C(=O)C(CC(=O)Nc2ccc(OC)cc2)N(Cc2cccnc2)C1=S` (stereo not given), the AC50 is 1.26 µM (active).

On to `Cc1occc1C(=O)NNC(=O)Cc1ccccc1`, for which the AC50 was 10 µM (active).

As for `FC(F)(F)c1ccccc1-c1ccc2ncnc(NC3CCNCC3)c2c1`, the AC50 was 3.98 µM (active).

For the molecule `Cc1cc(NC(=O)c2cc(C(C)C)on2)no1`, the AC50 was 14.1 µM (active).

On to `c1ccc(-c2nc3ccccn3c2NCc2ccc3c(c2)OCO3)cc1`, for which the AC50 was 0.316 µM (active).

With `CC[C@]1(O)C[C@@H]2CN(CCc3c([nH]c4ccccc34)[C@](C(=O)OC)(c3cc4c(cc3OC)N(C)[C@H]3[C@](O)(C(=O)OC)[C@@H](C(=O)OC)[C@@]5(CC)C=CCN6CC[C@@]43[C@@H]65)C2)C1`, the AC50 entry is “inactive”.

Turning to `Cc1ccccc1CNc1ncnc2c1ncn2[C@@H]1O[C@@H](CO)[C@H](O)[C@@H]1O`, the AC50 entry was “inactive”.

On to `COc1ccc(S(=O)(=O)N(CCc2ccccc2)CC(=O)N2CCOCC2)cc1`, for which the AC50 was 10 µM (active).

For `CCn1c(SC)nnc1C1CCN(S(=O)(=O)c2ccc(OC)cc2)CC1`, the AC50 entry was “inactive”.

On to `CCOC(=O)O[C@]1(C(=O)COC(=O)CC)CC[C@@H]2[C@@H]3CCC4=CC(=O)C=C[C@@]4(C)[C@H]3[C@H](O)C[C@]21C`, for which the AC50 entry is “inactive”.

Regarding `CC(=O)NS(=O)(=O)c1ccc(NC(=O)NC2CCCCC2)cc1`, the AC50 entry is “inactive”.

In the case of `N/C(=N\OC(=O)Cc1ccc(Cl)cc1)c1cccnc1`, the AC50 is 15.8 µM (active).

For `CC(=O)Nc1ccc(NC(=O)Cn2c(-c3ccc(F)cc3)cnc2SCC(=O)Nc2c(C)cccc2C)cc1`, the AC50 is 1.58 µM (active).

For `O=C(CCCN1C(=O)c2cccc3cccc(c23)C1=O)N1CCc2ccccc2C1`, the AC50 is 3.98 µM (active).

Take `O=C(O)CC(c1ccccc1)n1cnnn1` (stereo not given): the AC50 entry was “inactive”.

On to `NC(=O)c1cc[n+](CC2=C(C(=O)O)N3C(=O)[C@@H](NC(=O)[C@H](c4ccccc4)S(=O)(=O)[O-])[C@@H]3SC2)cc1`, for which the AC50 result is “inactive”.

As to `CN1CCN(c2ccncc2S(=O)(=O)N2CCN(C)CC2)CC1`, the activity, negative = inhibition is 15.7% [at 11.4 µM].

On to `CNc1ccc(Br)cc(C(=O)/C=C/c2ccc3c(c2)OCO3)c1=O`, for which the AC50 was 1.78 µM (active).

Regarding `CN(C)Cc1c[nH]c2nc[nH]c(=O)c12`, the activity, negative = inhibition is 42.6% [at 11.4 µM].

Take `Cc1ccc(CSc2nnc(C(F)(F)F)n2Cc2ccc(F)cc2)cc1`: the AC50 was 2.82 µM (active).

As for `Cc1sc(NC(=O)c2ccco2)c(C(c2cccnc2)N2CCN(C)CC2)c1C` (stereo not given), the AC50 is 20 µM (active).

With `CCNc1nc(Sc2ccc(C)cc2)cc(C(F)(F)F)n1`, the AC50 was 11.2 µM (active).

On to `O=C(C1CCN(S(=O)(=O)N2CCOCC2)CC1)N1CCN(c2ccccc2)CC1`, for which the AC50 was 25.1 µM (active).

Turning to `CCOC(=O)C1=C(C)N=C2c3ccccc3C(=O)C2C1c1ccc(Cl)cc1` (stereo not given), the AC50 was 0.631 µM (active).

For the molecule `CCc1nc(SCC(=O)N2CCCc3ccccc32)c2oc3ccccc3c2n1`, the AC50 was 3.98 µM (active).

Regarding `O=C(Nc1ccc(Br)cc1)C1CCC(=O)N1Cc1ccccc1Cl` (stereo not given), the AC50 is 0.631 µM (active).

With `CCOCCCn1cnc2c(c1=O)c1nc3ccccc3nc1n2-c1ccccc1`, the AC50 entry was “inactive”.

Turning to `O=C1CSC2(CCN(CCCN3c4ccccc4Sc4ccc(Cl)cc43)CC2)N1`, the activity, negative = inhibition is -35% [at 11.4 µM].

As for `CC1CC/C(=C\c2ccc3c(c2)OCO3)C(=O)/C1=C/c1ccc2c(c1)OCO2` (stereo not given), the AC50 is 2.82 µM (active).

As to `COc1cccc(NC(=O)CSc2nc3ccccc3cc2Cc2ccccc2)c1`, the AC50 is 0.251 µM (active).

As for `O=[N+]([O-])c1ccc(Cl)c(/C=N/N2CCN(Cc3ccccc3)CC2)c1`, the AC50 is 17.8 µM (active).

`O=C(O)c1cc(=O)[nH]c(SCc2ccccc2)n1`: the activity, negative = inhibition was -23.4% [at 11.4 µM].

On to `CCCC(=O)Nc1nnc(CCN2CCCCC2)s1`, for which the AC50 entry is “inactive”.

With `Cc1ccc(C(=O)NC(=S)Nc2ccc(S(=O)(=O)N3CCN(C)CC3)cc2)cc1`, the AC50 is 15.8 µM (active).

Take `c1ccc(CNc2ncncc2-c2ccoc2)cc1`: the AC50 was 10 µM (active).

In the case of `COc1ccccc1-c1nc(N(C)Cc2ccco2)c2ccccc2n1`, the AC50 is 20 µM (active).

In the case of `CCCOc1ccc(/C=C/C(=O)Nc2ccc([N+](=O)[O-])cc2C)cc1OC`, the AC50 was 3.98 µM (active).

As to `CCc1nnc(SCc2ccc(OC(C)C)cc2)n1N`, the AC50 was 10 µM (active).

In the case of `Cc1ccccc1C(=O)N1CCN(c2ccc([N+](=O)[O-])c(N3CCOCC3)c2)CC1`, the AC50 is 15.8 µM (active).

For `COC(=O)c1cc(NC(=O)CC2NC3CCCCC3NC2=O)cc(C(=O)OC)c1` (stereo not given), the AC50 entry is “inactive”.

For the molecule `CC(=O)OCC(=O)[C@@]1(OC(C)=O)[C@H](C)C[C@H]2[C@@H]3C[C@H](F)C4=CC(=O)C=C[C@@]4(C)[C@]3(F)[C@H](O)C[C@@]21C`, the AC50 result is “inactive”.

As to `CCCC(=O)Nc1ccc(C(=O)/C=C/c2ccc(SC)cc2)cc1`, the AC50 was 2.51 µM (active).

Take `Cc1ccccc1CS(=O)(=O)Cc1ccc(C(=O)NCc2cccnc2)o1`: the half-maximal activity concentration (AC50) is 3.55 µM (active).

As to `C=CCOc1ccccc1OC[C@H](O)CNC(C)C`, the AC50 result is “inactive”.

Regarding `COc1ccc(CNc2ccnc(-c3cccc(C#N)c3)n2)c(OC)c1`, the AC50 is 3.98 µM (active).

For `COc1nc(Cl)nc(Cl)c1Cl` (tested in a mixture with another compound), the activity, negative = inhibition was -12.4% [at 11.4 µM].

For the molecule `O=C(O)c1ccc(C(=O)Nc2cccc3ccccc23)c(C(=O)O)c1`, the activity, negative = inhibition is 12.6% [at 11.4 µM].

Take `O=C(O)c1cccnc1Nc1cccc(C(F)(F)F)c1`: the AC50 result was “inactive”.

Regarding `CC(C)c1cc(CN(C)C)c(O)c(C(C)(C)C)c1`, the activity, negative = inhibition was -2.3% [at 11.4 µM].

With `CCCN[C@@H](C)C(=O)Nc1c(C)csc1C(=O)OC`, the AC50 result was “inactive”.

On to `Cn1cccc1C(=O)N1CCC2(CC1)CCN(c1ccccc1)CC2`, for which the AC50 result is “inactive”.

As for `CC(=O)c1ccc(-n2nnnc2SCC(=O)Nc2cccc(NC(=O)c3ccco3)c2)cc1`, the AC50 is 3.16 µM (active).

`COc1cccc2c1C(=O)c1c(O)c3c(c(O)c1C2=O)C[C@@](O)(C(=O)CO)C[C@H]3O[C@H]1C[C@@H](N)[C@H](O)[C@@H](C)O1.[W]`: the activity, negative = inhibition was 9.1% [at 11.4 µM].

On to `COc1ccc(-n2c(=O)c(-c3cn(C)c4ccccc34)nc3cncnc32)cc1`, for which the AC50 was 15.8 µM (active).

Take `O=C(c1ccncc1)N1CCC2(CC1)CN(Cc1cc(C(F)(F)F)cc(C(F)(F)F)c1)C2`: the AC50 result was “inactive”.

`CC(=O)Nc1ccc(OCC(O)Cn2cnc3ccccc32)cc1` (stereo not given): the AC50 is 22.4 µM (active).

With `O=C(Nc1ccccc1C(=O)Nc1ccc2c(c1)OCO2)c1ccco1`, the AC50 was 3.16 µM (active).

As for `CN1C(=O)CC[C@@H]1c1cccnc1`, the AC50 result is “inactive”.

`CCn1c(=O)c2[nH]c(-c3ccccc3)nc2n(CC)c1=O`: the AC50 result was “inactive”.

Take `CCN(CC)CCNC(=O)c1cc(Br)c(N)cc1OC`: the activity, negative = inhibition is -17.9% [at 25.6 µM].

Regarding `CCCc1cc2c(cc1NC(=O)c1ccc(Br)cc1)OCO2`, the AC50 is 0.0794 µM (active).

On to `CCOC(=O)c1c(NC(=O)CSc2nnc(C)s2)sc2c1CCCCC2`, for which the AC50 is 2.24 µM (active).

As to `O=c1c2ccccc2nc2n1C(CSCc1cccc(C(F)(F)F)c1)CS2` (stereo not given), the AC50 is 0.251 µM (active).

Turning to `COc1ccccc1N1CCN(CCCCNC(=O)c2ccc3ccccc3c2)CC1`, the AC50 entry was “inactive”.

For `COc1ccccc1NC(=O)CSc1nc2ccccc2cc1Cc1ccccc1`, the AC50 was 0.0398 µM (active).

With `O=C(O)CN1CCN(Cc2ccc(F)cc2Cl)C1=O`, the AC50 is 5.01 µM (active).

In the case of `Cc1ccc(S(=O)(=O)N[C@H]2COC(=O)C/C=C\[C@@H](C)COC(=O)C/C=C\[C@@H]2C)cc1`, the activity, negative = inhibition is 12.1% [at 11.4 µM].

Take `COc1ccc(-c2nc3cnc(Nc4ccccc4)nc3n(Cc3cccs3)c2=O)cc1`: the AC50 entry was “inactive”.

In the case of `CC(c1ccc(Cl)cc1)n1c(-c2ccc3ccccc3n2)n[nH]c1=S` (stereo not given), the concentration at half-maximal activity (AC50) is 0.447 µM (active).

Turning to `CC/C=C\CC[C@H](O)C1=CCCCC1=O`, the activity, negative = inhibition was 13.3% [at 11.4 µM].

Regarding `O=C(Nc1ccccc1)/C(=C\c1ccncc1)NC(=O)c1ccccc1`, the AC50 is 0.126 µM (active).

Turning to `O=C(O)CP(=O)(O)O`, the AC50 result was “inactive”.

Take `O=C(NCCc1ccccn1)c1cc(C(=O)C2CCCCC2)c[nH]1`: the AC50 result was “inactive”.

In the case of `COCCn1c(=O)c(-c2ccccc2)nc2cnc(Nc3ccccc3)nc21`, the AC50 result was “inactive”.

In the case of `O=C(NCCO[N+](=O)[O-])c1cccnc1`, the AC50 was 3.98 µM (active).

Regarding `O=C(CCN1C(=O)c2ccccc2C1=O)Oc1ccc2ccccc2c1`, the AC50 result is “inactive”.

On to `O=C(CO)N/N=C/c1ccccc1F`, for which the AC50 entry is “inactive”.

Take `COc1cccc(OC)c1OCCCCN1CCCC1`: the AC50 result was “inactive”.

In the case of `CC(C)(S)[C@H](N)C(=O)O`, the activity, negative = inhibition is 4.04% [at 11.4 µM].

Consider `Cc1nn(CCc2n[nH]c(=S)n2-c2ccc(F)c(Cl)c2)c(C)c1[N+](=O)[O-]`, for which the AC50 is 14.1 µM (active).

With `COc1ccc(OC)c2c(=S)c3ccccc3[nH]c12`, the AC50 entry was “inactive”.

As for `c1ccc2c3c([nH]c2c1)[C@@H]1[C@H]2CC[C@H]([C@H]4CCCN[C@H]42)N1CC3`, the activity, negative = inhibition was 1.6% [at 25.6 µM].

Regarding `CCC/C=C(\CCC)C(NS(=O)(=O)c1ccc(-c2ccccc2)cc1)c1ccc(C(=O)OC)cc1` (stereo not given), the AC50 was 1.26 µM (active).
